Reference: PubChem BioAssay (NCATS)
“And” between values parts separate entries of the source, which are not always exact repeats. Equal entries are not always repeated. Unmarked numbers belong to inactive results. Records with an inconclusive call do not appear. The source made the active and inactive calls. Unless noted, calls follow the shape of the full dose curve.

Columns and labels:
[1] = AP1 Signaling Pathway (AID 357; active = well fitted curve in either direction with a large enough effect, not every such curve was filed as active;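 also: ME-180 reporter cells stimulated with EGF at its EC50 level; % is scaled to controls: 0 for no effect and ±100 for the full control effect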); conditions: ME-180 (cervical carcinoma) AP-1-bla reporter, EGF-induced, beta-lactamase ratio, 5 h; at 17.2 µM (top of the series) unless noted
Outline: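 Beta-lactamase reporter under AP-1 response element, ME-180 background. Stimulus: EC50 EGF. Compound exposure 5 h, 37 °C. Detection: CCF4, 2.5 h RT, 460/530 nm. Values: AC50 from titration.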

[2] = molecular target: Glucocorticoid receptor (Homo sapiens) (UniProt P04150); test: GR-GFP Redistribution (AID 450;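 active = compounds whose dose series gives a full or clear partial fitted curve of increased nuclear translocation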; also: potency is read from the fitted curve at half-maximal effect); conditions: U2OS GR-GFP nuclear translocation, laser cytometry, 2 h
Sequence of Glucocorticoid receptor (Homo sapiens) (P04150 whole entry, looked up, the tested form may be a part): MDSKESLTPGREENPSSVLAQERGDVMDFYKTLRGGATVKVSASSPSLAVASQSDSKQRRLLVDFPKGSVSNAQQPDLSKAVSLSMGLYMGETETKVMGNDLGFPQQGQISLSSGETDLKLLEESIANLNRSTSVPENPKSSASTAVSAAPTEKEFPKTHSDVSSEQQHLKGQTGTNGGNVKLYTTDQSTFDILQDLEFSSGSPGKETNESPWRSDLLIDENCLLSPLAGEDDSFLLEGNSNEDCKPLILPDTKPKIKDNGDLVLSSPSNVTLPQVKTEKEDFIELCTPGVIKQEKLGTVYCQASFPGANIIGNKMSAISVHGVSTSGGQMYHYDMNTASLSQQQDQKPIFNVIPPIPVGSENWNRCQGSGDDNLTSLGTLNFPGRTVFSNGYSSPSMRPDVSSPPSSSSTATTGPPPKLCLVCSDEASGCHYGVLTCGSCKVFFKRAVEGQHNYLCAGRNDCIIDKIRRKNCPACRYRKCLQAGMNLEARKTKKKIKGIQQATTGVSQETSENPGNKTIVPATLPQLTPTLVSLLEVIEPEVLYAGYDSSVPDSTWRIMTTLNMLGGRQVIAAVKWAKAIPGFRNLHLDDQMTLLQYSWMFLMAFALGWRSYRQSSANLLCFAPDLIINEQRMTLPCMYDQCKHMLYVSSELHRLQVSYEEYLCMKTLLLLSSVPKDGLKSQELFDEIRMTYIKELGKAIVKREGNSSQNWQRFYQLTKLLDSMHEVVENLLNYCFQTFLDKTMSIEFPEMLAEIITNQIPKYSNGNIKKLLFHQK

[3] = molecular target: Glucocorticoid receptor (Homo sapiens) (UniProt P04150); test: GR-EFC Redistribution (AID 451); conditions: CHO-K1 GR-EFC translocation, beta-gal luminescence, 2 h; also: potency is read from the fitted curve at half-maximal effect
Outline: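 CHO-K1 cells expressing nuclear EA and GR-ED fragments of b-gal; compounds titrated up to 46 uM final, 2 h at 37 C. GR nuclear translocation read as complemented b-gal luminescence after 1 h RT detection.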

[4] = molecular target: 3',5'-cyclic-AMP phosphodiesterase 4B (Homo sapiens) (UniProt Q07343); test: qHTS Assay for Inhibitors of PDE-IV (AID 607; active = well fitted activation curve with a large enough effect in the main read-out, with a control signal flat, not every such curve was filed as active; also: % of control where 0% means no effect)
Sequence of 3',5'-cyclic-AMP phosphodiesterase 4B (Homo sapiens) (Q07343 whole entry, looked up): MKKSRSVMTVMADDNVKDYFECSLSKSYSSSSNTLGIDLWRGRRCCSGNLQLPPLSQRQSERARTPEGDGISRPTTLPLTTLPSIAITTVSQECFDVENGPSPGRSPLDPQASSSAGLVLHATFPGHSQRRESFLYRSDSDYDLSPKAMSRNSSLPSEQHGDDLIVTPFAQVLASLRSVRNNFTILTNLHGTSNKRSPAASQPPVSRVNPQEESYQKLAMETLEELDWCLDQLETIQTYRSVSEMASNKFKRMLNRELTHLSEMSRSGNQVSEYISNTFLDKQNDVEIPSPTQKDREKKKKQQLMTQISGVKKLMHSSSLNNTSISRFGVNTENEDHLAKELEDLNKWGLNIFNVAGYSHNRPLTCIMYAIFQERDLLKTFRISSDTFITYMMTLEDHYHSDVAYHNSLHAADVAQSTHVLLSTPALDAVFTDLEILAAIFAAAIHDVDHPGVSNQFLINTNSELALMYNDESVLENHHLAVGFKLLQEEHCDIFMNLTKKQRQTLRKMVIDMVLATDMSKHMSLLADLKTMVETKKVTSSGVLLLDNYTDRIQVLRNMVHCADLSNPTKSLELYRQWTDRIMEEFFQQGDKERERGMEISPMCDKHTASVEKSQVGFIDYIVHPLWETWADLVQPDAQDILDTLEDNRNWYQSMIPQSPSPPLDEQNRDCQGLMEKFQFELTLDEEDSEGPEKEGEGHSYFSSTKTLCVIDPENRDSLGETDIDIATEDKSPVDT
Outline: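 The readout is membrane depolarisation from a cAMP-sensing CNG channel, detected with a potential dye at ex 535/em 590. Cells were HEK293-derived (endogenous PDE-IV) at 1000 cells/well, titrated up to 22.9 uM final.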

[5] = molecular target: Cytochrome P450 2D6 (Homo sapiens) (UniProt P10635); test: qHTS Assay for Inhibitors and Substrates of Cytochrome P450 2D6 (AID 891; active = well fitted inhibition curve with a large enough effect; also: nearly all actives have a fitted effect of over 60% in size; also: potency is read from the fitted curve at half-maximal effect;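 as to activity change, negative = inhibition: luciferin methyl ether substrate demethylated by CYP2D6 with NADPH regeneration; % is scaled to controls: 0 for no effect and ±100 for the full control effect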)
Sequence of Cytochrome P450 2D6 (Homo sapiens) (P10635 whole entry, looked up): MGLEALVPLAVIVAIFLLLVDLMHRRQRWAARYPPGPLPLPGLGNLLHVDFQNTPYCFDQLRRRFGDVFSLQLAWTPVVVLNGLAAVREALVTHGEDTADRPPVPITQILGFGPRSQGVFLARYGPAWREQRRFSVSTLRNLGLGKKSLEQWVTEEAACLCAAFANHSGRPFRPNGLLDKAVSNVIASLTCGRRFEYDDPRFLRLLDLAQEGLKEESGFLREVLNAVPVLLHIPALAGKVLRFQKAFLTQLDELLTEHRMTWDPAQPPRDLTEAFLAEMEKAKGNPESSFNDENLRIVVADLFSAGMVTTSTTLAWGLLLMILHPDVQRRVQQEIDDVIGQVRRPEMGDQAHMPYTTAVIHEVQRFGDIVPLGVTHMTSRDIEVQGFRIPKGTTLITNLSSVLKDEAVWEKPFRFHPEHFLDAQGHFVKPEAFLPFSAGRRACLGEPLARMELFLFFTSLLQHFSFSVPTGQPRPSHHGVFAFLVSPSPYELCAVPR
Outline: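 Luminescent read-out of luciferin formed by 5 nM human CYP2D6 demethylating 30 uM Luciferin-ME EGE (Km level) over 60 min at room temperature after NADPH regeneration addition. Data normalized to full inhibition by 1.43 uM quinidine.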

[6] = molecular target: Cytochrome P450 2C19 (Homo sapiens) (UniProt P33261); test: qHTS Assay for Inhibitors and Substrates of Cytochrome P450 2C19 (AID 899; active = well fitted inhibition curve with a large enough effect; also: nearly all actives have a fitted effect of over 60% in size; also: potency is read from the fitted curve at half-maximal effect)
Sequence of Cytochrome P450 2C19 (Homo sapiens) (P33261 whole entry, looked up): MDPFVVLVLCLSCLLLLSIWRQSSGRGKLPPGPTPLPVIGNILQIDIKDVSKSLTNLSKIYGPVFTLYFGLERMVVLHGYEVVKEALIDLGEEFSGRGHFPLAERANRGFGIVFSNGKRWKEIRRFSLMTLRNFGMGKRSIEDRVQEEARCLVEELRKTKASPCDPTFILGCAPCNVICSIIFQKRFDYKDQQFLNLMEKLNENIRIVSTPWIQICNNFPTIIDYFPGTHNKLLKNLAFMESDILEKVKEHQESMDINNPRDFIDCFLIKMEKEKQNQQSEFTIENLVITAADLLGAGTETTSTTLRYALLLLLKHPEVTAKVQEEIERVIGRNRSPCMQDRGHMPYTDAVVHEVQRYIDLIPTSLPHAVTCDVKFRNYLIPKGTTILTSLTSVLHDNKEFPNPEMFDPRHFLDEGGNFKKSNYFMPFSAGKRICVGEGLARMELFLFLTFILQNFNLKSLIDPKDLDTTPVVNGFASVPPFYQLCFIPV
Outline: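 Luminescent read-out of luciferin formed from Luciferin-H EGE (10uM, equal to KM). Enzyme 5nM in 50mM KPO4; compound added, 10 min at 37C, then NADPH regenerating system for 60 min at 37C. Full inhibition defined by 57uM ketoconazole.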

[7] = molecular target: Cytochrome P450 1A2 (Homo sapiens) (UniProt P05177); test: p450-cyp1a2 (AID 410); also: potency is read from the fitted curve at half-maximal effect;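 as to activity change, negative = inhibition: -100% = full effect of reference inhibitor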
Sequence of Cytochrome P450 1A2 (Homo sapiens) (P05177 whole entry, looked up): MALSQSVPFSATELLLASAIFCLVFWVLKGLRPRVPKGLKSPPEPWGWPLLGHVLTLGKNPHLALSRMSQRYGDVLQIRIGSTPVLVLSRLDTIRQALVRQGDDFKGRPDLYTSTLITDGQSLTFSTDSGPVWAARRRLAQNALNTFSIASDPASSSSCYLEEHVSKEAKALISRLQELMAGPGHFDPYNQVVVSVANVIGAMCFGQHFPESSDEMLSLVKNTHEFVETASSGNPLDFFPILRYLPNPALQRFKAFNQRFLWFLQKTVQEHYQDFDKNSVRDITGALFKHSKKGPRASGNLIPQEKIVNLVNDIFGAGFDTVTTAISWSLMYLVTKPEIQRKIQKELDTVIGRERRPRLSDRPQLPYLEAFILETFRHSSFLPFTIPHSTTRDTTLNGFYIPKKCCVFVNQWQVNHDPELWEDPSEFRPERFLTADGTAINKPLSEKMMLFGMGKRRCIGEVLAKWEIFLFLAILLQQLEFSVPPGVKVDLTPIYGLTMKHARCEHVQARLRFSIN
Outline: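 O-Demethylation of luciferin 6' methyl ether by human CYP1A2 is monitored as luciferase luminescence. Substrate sits at Km (100uM); enzyme is 20nM. Values are scaled to 57 uM furafylline as maximal inhibition.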

[8] = molecular target: Mitogen-activated protein kinase 10 (Mus musculus) (UniProt Q61831); test: JNK3 AlphaScreen Assay (AID 530; active = well fitted curve in either direction with a large enough effect, not every such curve was filed as active;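 also: kinase came from lysate of stimulated human HepG2 cells; signal reports phosphorylation of biotinylated GST-cJun 1-79 at Ser73 with 10 µM ATP; % is scaled to controls: 0 for no effect and ±100 for the full control effect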)
Outline: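 Activity was read by AlphaScreen after JNK3-containing HepG2 lysate (cytokine pre-activated) phosphorylated biotinylated GST-cJun with 10 uM ATP at room temperature. Phospho-Ser73 cJun antibody with Protein-A acceptor beads provided detection.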

[9] = molecular target: Cytochrome P450 3A4 (Homo sapiens) (UniProt P08684); test: qHTS Assay for Inhibitors and Substrates of Cytochrome P450 3A4 (AID 884; active = well fitted inhibition curve with a large enough effect; also: nearly all actives have a fitted effect of over 50% in size; also: potency is read from the fitted curve at half-maximal effect; as to activity change, negative = inhibition: % is scaled to controls: 0 for no effect and ±100 for the full control effect)
Sequence of Cytochrome P450 3A4 (Homo sapiens) (P08684 whole entry, looked up): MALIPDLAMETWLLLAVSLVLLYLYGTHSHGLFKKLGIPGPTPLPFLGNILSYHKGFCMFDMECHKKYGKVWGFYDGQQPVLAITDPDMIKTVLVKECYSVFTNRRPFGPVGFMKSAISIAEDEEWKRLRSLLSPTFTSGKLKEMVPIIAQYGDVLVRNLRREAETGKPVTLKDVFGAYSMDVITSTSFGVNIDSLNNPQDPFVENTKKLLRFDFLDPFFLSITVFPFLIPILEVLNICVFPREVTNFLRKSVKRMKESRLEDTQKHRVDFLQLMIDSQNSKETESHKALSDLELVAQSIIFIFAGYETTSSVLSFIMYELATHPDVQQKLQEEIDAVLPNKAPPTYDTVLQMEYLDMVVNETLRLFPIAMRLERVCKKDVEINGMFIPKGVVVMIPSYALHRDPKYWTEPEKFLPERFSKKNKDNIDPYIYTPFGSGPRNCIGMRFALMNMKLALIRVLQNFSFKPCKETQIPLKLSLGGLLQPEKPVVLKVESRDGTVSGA
Outline: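 Luminescent readout of luciferin produced by CYP3A4 (20 nM) dealkylation of Luciferin-PPXE, 25 uM (its KM). NADPH-driven reaction ran 60 min at RT after 10 min compound preincubation; data scaled to 57 uM ketoconazole as 100% inhibition.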

| SMILES | activity change, negative = inhibition [1] | Potency [2] | Potency [3] | outcome [4] | Potency [5] | Potency [6] | Potency [7] | outcome [8] | Potency [9] |
| --- | --- | --- | --- | --- | --- | --- | --- | --- | --- |
| CC(C)[C@H]1C(=O)N2CCC[C@H]2[C@]2(O)O[C@](NC(=O)[C@@H]3C=C4c5cccc6[nH]cc(c56)C[C@H]4N(C)C3)(C(C)C)C(=O)N12 | -19% | > 20.6 µM |  |  |  |  |  |  |  |
| COc1ccc2c(c1OC)C(=O)OC2c1c(O)n(C2CCCCC2)c(=O)[nH]c1=O (stereo unspecified) | -13.3% | > 20.6 µM |  |  |  |  |  |  |  |
| N[C@@H](Cc1cc(O)c(O)cc1O)C(=O)O | -19.5% [at 38 µM] | > 46 µM | > 46 µM | inactive | inactive | inactive |  |  |  |
| c1cc2c(cc1[C@H]1OC[C@H]3[C@@H]1CO[C@H]3c1ccc3c(c1)OCO3)OCO2 |  | > 46 µM | > 46 µM | inactive | 15.8 µM (active) | 3.16 µM (active) | 2 µM (active) | inactive |  |
| C=C[C@@H]1CN2CC[C@H]1C[C@H]2[C@@H](O)c1ccnc2ccccc12 |  | > 46 µM | > 46 µM |  | 0.1 µM (active) | inactive | inactive | inactive |  |
| CCCCCC[C@H]1C(=O)O[C@H](C)[C@H](NC(=O)c2cccc(NC=O)c2O)C(=O)O[C@@H](C)[C@H]1OC(=O)CC(C)C |  | > 20.6 µM | > 20.6 µM | inactive |  |  | inactive | inactive | 5.01 µM (active) |
| COC[C@@H]1OC(=O)c2coc3c2[C@]1(C)C1=C(C3=O)[C@H]2CCC(=O)[C@]2(C)C[C@@H]1OC(C)=O | -78.2% [at 38 µM] (active) | > 46 µM | > 46 µM | inactive | inactive | inactive |  |  |  |
| CN1[C@@H]2CC[C@H]1CC(O[C@@H](c1ccccc1)c1ccccc1N)C2 (stereo partly specified) | 12.1% [at 38 µM] | > 46 µM | > 46 µM | inactive |  |  |  | inactive |  |
| O=c1cccc2n1C[C@H]1C[C@@H]2CN(CCO)C1 |  | > 46 µM | > 46 µM | inactive | inactive | inactive | 15.8 µM (active) | inactive |  |
| CN1CC=C2C(C#N)=C(N)C(C#N)(C#N)C(c3ccncc3)C2C1 (stereo unspecified) | 21.4% | > 20.6 µM |  |  |  |  |  |  |  |
| CC[C@@]12CCCN3CC[C@@]4(c5ccc(OC)c(O)c5N(C(C)=O)[C@H]4CC1)[C@H]32 |  | > 46 µM | > 46 µM | inactive |  | 0.794 µM (active) | inactive | inactive |  |
| C[C@H]1CCC/C=C/C2C[C@H](O)CC2[C@H](O)/C=C/C(=O)O1 (stereo partly specified) | 5.62% | > 20.6 µM |  |  |  |  |  |  |  |
| NC(=O)c1ccc(OC[C@H](O)CN2CC=C(c3ccc(F)cc3)CC2)cc1 | 18.4% [at 38 µM] | > 46 µM | > 46 µM | inactive |  |  |  |  |  |
| CN1CCc2cc3c(cc2[C@@H]1[C@H]1OC(=O)c2c1ccc1c2OCO1)OCO3 |  | > 46 µM | > 46 µM | inactive | 15.8 µM (active) | 100 nM (active) and 15.8 nM (active) | 15.8 µM (active) and 12.6 µM (active) | inactive |  |
| CC[C@]1(O)C(=O)OCc2c1cc1n(c2=O)Cc2cc3ccccc3nc2-1 |  | > 46 µM | > 46 µM |  | inactive | inactive | 5.01 µM (active) | inactive | inactive |
| C=CCn1c(O)c(C=Nc2ccc(N(CC)CC)cc2)c(=O)[nH]c1=O | -13.2% | > 20.6 µM |  |  |  |  |  |  |  |
| CC(C)C[C@H]1C(=O)N2CCC[C@@H]2[C@]2(O)O[C@](NC(=O)[C@H]3C=C4c5cccc6[nH]cc(c56)C[C@H]4N(C)C3)(C(C)C)C(=O)N12 |  | > 46 µM | > 46 µM | inactive | inactive |  | 31.6 µM (active) |  |  |
| CC[C@H]1[C@@H]2C[C@@H]3[C@@H]4N(C)c5ccccc5[C@@]45C[C@@H]([C@H]2[C@@H]5O)N3[C@@H]1O |  | > 46 µM | > 46 µM |  | 3.16 µM (active) | inactive | inactive | inactive |  |
| CC(=O)N1C[C@@H]2C[C@H](C1)c1cccc(=O)n1C2 |  | > 46 µM | > 46 µM | inactive | inactive | inactive | inactive | inactive |  |
| C[C@]1(C(=O)O)[C@@H]2CC[C@@H](O2)[C@@]1(C)C(=O)O | -103% [at 38 µM] (active) | > 46 µM | > 46 µM | inactive |  | inactive |  | inactive |  |
| CN1C[C@H](CO)C=C2c3cccc4[nH]cc(c34)C[C@H]21 |  | > 46 µM | > 46 µM | inactive | 0.0251 µM (active) |  | 1 µM (active) | inactive |  |
| c1cc2cc(c1)C[n+]1ccc(c3ccccc31)NCc1ccc(cc1)CNc1cc[n+](c3ccccc13)C2 |  | > 46 µM |  | inactive |  |  | inactive |  |  |
| C[C@]12Cc3cn4c(nc3C=C1CC[C@H]1[C@@H]2CC[C@@]2(C)[C@H]1CC[C@@]2(O)C#N)nc1ccccc14 |  | > 46 µM | > 46 µM | inactive |  |  | 15.8 µM (active) | inactive | inactive |
| Ic1ccccc1CN[C@@H]1C2CCN(CC2)[C@H]1C(c1ccccc1)c1ccccc1 |  | > 46 µM | > 46 µM |  | 0.0631 µM (active) |  | 12.6 µM (active) | inactive |  |
